High-throughput results (PubChem)
NPSR antag: antagonists of human neuropeptide S receptor cAMP signaling | CHO-NPSR cells, cAMP TR-FRET, antagonist mode | Potency, µM (doses to about 38.3 µM), most hits filed as inhibitors | 1% of 220,000 active | AID 1461; note: nearly all actives have a fitted effect of over 50% in size
Tau fluor counter: counter-screen for tau fibril formation inhibitors | Potency, µM (doses to about 57.7 µM) | 0.93% of 280,000 active | tau K18 P301L Alexa594 fluorescence, heparin fibrillization; note: nearly all actives have a fitted effect of over 55% in size
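Human K18 P301L tau (15 uM unlabeled plus 0.24 uM Alexa 594-labeled, final) in 100 mM sodium acetate pH 7 was mixed with compound and 20 uM heparin and incubated 6 hr at 37 C.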
Tau FP inhib: inhibitors of human tau fibril formation. P10636. K18 P301L tau heparin fibrillization, Alexa594 FP, 6 h. Potency, µM (top dose mostly 57.7 µM), most hits filed as inhibitors. 0.39% of 280,000 active. AID 1468; note: nearly all actives have a fitted effect of over 55% in size
Target sequence (P10636 561-689 P618L limits assumed): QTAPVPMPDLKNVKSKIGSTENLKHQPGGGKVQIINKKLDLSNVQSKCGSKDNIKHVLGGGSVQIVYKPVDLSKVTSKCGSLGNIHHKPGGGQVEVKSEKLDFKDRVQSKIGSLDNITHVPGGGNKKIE
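Steps: dispense K18 P301L tau (15 uM plus 0.24 uM Alexa 594 tracer, final) in pH 7 sodium acetate; add compound; add heparin (20 uM final); incubate 6 hr, 37 C; add ThT (30 uM final); after 1 hr ambient, read FP.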
PNC inhibitor: blocks assembly of the perinucleolar compartment; PC3M PTB-GFP, PNC prevalence imaging, 16 h; stronger effect = lower value; activity change (PNC), negative = inhibition, % at 10 µM; 3.1% of 140,000 active;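 active = readout at or below -70, meaning at least 70% loss of cells showing the perinucleolar compartment, a nuclear body marking cancer cells; inconclusive = readout between -30 and a set limit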
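Compounds are pinned in duplicate onto adhered PC3M cells stably expressing GFP-tagged PTB and incubated 16 h at 37 C. Cells are then fixed, nuclei stained with Hoechst, and PNC-positive cells counted.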
JMJD2E inh: blocks human JMJD2E demethylase activity; Potency, µM (series often up to 57.1 µM), actives largely listed as inhibitors; 1.6% of 230,000 active; B2RXH2; AID 2147; JMJD2E catalytic domain, FDH-coupled NADH fluorescence (FDH is formaldehyde dehydrogenase); note: nearly all actives have a fitted effect of over 50% in size
Target sequence (B2RXH2 1-337 limits assumed): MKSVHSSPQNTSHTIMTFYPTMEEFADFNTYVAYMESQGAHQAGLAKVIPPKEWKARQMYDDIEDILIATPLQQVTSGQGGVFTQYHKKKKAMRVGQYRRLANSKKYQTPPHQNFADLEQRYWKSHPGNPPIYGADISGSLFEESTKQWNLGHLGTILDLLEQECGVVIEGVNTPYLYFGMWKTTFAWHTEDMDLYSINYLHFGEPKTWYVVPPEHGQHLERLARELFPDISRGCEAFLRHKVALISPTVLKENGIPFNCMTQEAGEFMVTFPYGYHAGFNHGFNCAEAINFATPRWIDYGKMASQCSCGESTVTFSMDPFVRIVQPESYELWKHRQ
Tau ThT inhib: blocks human tau fibril formation measured by thioflavin T. P10636. recombinant tau K18 P301L (four-repeat tau fragment), heparin-induced fibrillization, ThT fluorescence. Potency, µM (top dose mostly 57.4 µM), most hits filed as inhibitors. 2.1% of 270,000 active. AID 1460; note: nearly all actives have a fitted effect of over 55% in size
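Heparin-induced (20 uM) aggregation of recombinant human K18 P301L tau, 15 uM unlabeled with 0.24 uM labeled, pH 7 acetate buffer, 6 hr at 37 C with compound. Fibrils quantified by 30 uM ThT fluorescence after 1 hr ambient incubation.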
Numbers stand for hits; – = inactive; ? = inconclusive; · = not tested or not shown; [ ] = remark or other dose. Only some compounds are listed: those with a hit (about 5.1% of all), similar ones and a draw of the others. Unless noted, calls come from the whole dose curve; as a rule, active = well fitted curve in the direction sought with a large enough effect; inconclusive = small, poorly fitted or top-dose-only effect, or another doubt; inactive = no such curve, though single readings can be large; an effect the other way counts as inactive or inconclusive.

SMILES | NPSR antag | Tau fluor counter | Tau FP inhib | PNC inhibitor | JMJD2E inh | Tau ThT inhib
CC1(C)CC(NC(=O)C2CCCCC2C(=O)O)CC(C)(C)N1 (stereo not given) | – | – | – | -99 | – | –
CCc1ccc(NC(=O)Cn2c(=O)n(CCc3ccccc3)c(=O)c3sc4ccccc4c32)cc1 | · | – | ? | · | · | –
Cc1ccc(C2C(C#N)=C(N)Oc3c2sc2ccccc32)o1 (stereo not given) | –[7.67 µM] | ? | ? | ? | ? | 14µM
COc1ccc(/C=C/C(=O)Nc2ccc3nc(N4CCC(C)CC4)cc(C)c3c2)cc1OC | · | 3.5µM[quencher] | – | · | · | 3.5µM
COc1ccc(-n2ccn(CC(=O)NCc3ccc(C)cc3)c(=O)c2=O)cc1OC | · | – | – | · | · | ?
CCN(c1ccccc1)S(=O)(=O)c1ccc(Cl)c(NC(=O)COC(=O)c2cc(O)c3ccccc3c2O)c1 | – | 8.9µM[quencher] | ? | · | 8.9µM | 11µM
Cc1cccc2c1[nH]c1nc(N/N=C\c3ccco3)nnc12 | ? | – | – | – | – | 6.3µM
CCOc1ccc(NC(=O)Nc2ccc3nsnc3c2)cc1 | – | 12.6µM[quencher] | – | · | – | 14.1µM
Cn1c(-c2cccc([N+](=O)[O-])c2)[n+](C)c2ccccc21 | – | – | – | · | – | –
CCCCn1c(NC(=O)c2ccco2)c(S(=O)(=O)c2ccc(C)cc2)c2nc3ccccc3nc21 | – | ? | ? | ? | ? | 16µM
C/C(CC(C)(C)C1CCCCC1)=N\NC(N)=S | 3.16µM | – | – | – | – | –
Cc1[nH]n(-c2ccccc2)c(=O)c1C(c1cccc([N+](=O)[O-])c1)c1c(C)[nH]n(-c2ccccc2)c1=O | – | ? | ? | – | ? | ?
CC(=O)c1cc(CN2C(=O)CCC2=O)cs1 | – | – | – | ? | – | –
COc1ccc(-c2cc(C(=O)OCC(=O)Nc3cc(C)on3)c3ccccc3n2)cc1OC | – | – | – | – | ? | –
S=C(c1ccc(-c2ccccc2Cl)o1)N1CCOCC1 | – | ? | – | ? | – | 25µM
COc1cccc(/C=N/NC(=O)CNC(=O)C2COc3ccccc3O2)c1O (stereo not given) | – | – | – | – | 18µM | –
CCOc1ccccc1-n1nnc(-c2nc(-c3ccccc3)no2)c1N | · | – | – | · | · | –
CC(=O)Nc1ccc(NC(=O)/C=C/c2ccc3c(c2)OCO3)cc1 | – | – | – | · | ? | ?
CC(=O)c1cc(Cc2csc(C(C)=O)c2)cs1 | ? | – | ? | -100 | – | –
O=c1nc(N/N=C/c2ccccn2)cn[nH]1 | – | – | – | · | 10µM | –
NS(=O)(=O)c1ccc(CNC(=O)c2cc(-c3ccccn3)nc3ccc(Cl)cc23)cc1 | 13µM | – | – | · | ? | –
CCCSC1=N/C(=C\c2ccc([N+](=O)[O-])o2)C(=O)S1 | – | ? | ? | · | ? | 13µM
C[C@H](NC(=O)CNC(=O)[C@@H](NC(=O)[C@H](Cc1ccccc1)NC(=O)CNC(=O)CNC(=O)[C@@H](N)Cc1ccccc1)[C@@H](C)O)C(=O)N[C@@H](CCCN=C(N)N)C(=O)N[C@@H](CCCCN)C(=O)N[C@@H](CO)C(=O)N[C@@H](C)C(=O)N[C@@H](CCCN=C(N)N)C(=O)N[C@H](CN)CCCCN | · | – | – | · | · | –
COc1ccc(C(=O)Nc2cccc(-c3cn4ccsc4n3)c2)c(OC)c1 | · | – | – | · | · | ?
CCN(C(=O)CSc1nc2ccccc2n1CC(=O)Nc1ccc(F)cc1F)c1ccccc1 | · | – | – | · | · | –
SMILES | NPSR antag | Tau fluor counter | Tau FP inhib | PNC inhibitor | JMJD2E inh | Tau ThT inhib
Nc1nonc1N/N=C/c1c(O)ccc2ccccc12 | – | 10µM[quencher] | – | · | – | ?
COc1ccc(-n2c(-c3ccco3)nc3c(cnn3-c3ccccc3Cl)c2=O)cc1 | · | – | – | · | · | –
CC1=CC(C)(C)N2C(=O)C(=O)c3cc(OC(=O)c4ccco4)cc1c32 | – | – | – | · | – | 13µM
O=C1C=CC2=C3c4cc(O)c(O)cc4C[C@]3(O)COC2=C1 | · | ? | ? | · | 13µM | 16µM
CC(C)(C)OC(=O)CNC(=O)c1[nH]cnc1C(=O)Nc1ccc(Cl)cc1 | – | ? | 25µM | · | – | ?
CCN(CC)c1ccc(NC(=O)/C=C\c2ccccc2Cl)cc1 | – | 8.9µM[quencher] | – | -81 | – | 4µM
Cc1cc(N=Nc2c(O)c3ccccc3[nH]c2=O)ccc1N=Nc1ccc(C(=O)N(C)C)cc1 | – | ? | – | · | – | 2.24µM
CCc1c2c(nc3cccc(OC)c13)OC(CC)C2 (stereo not given) | · | – | – | · | ? | –
Cc1cccn2c(/C=N/OCc3cccc(F)c3)c(-c3ccc(Cl)cc3)nc12 | – | – | – | – | ? | –
CC(C)Oc1ccc(CNC(=O)c2cccc(NC(=O)N3CCSc4ncccc43)c2)cc1 | · | – | – | · | · | –
CCN1CCc2c(sc(NC(=O)Nc3ccc(Cl)c(Cl)c3)c2C(N)=O)C1 | – | ? | – | -118.2 | ? | ?
Oc1ccc(/C=N/N=C/c2ccc(O)cc2)cc1 | – | – | – | · | – | ?
C/C(=N\Nc1ccc([N+](=O)[O-])cc1)c1cc2ccccc2o1 | – | 8.9µM[quencher] | – | · | – | 2.8µM
Cc1ccc2[nH]c3c(c2c1)CN(C(=O)CN1CCN(C(=O)c2ccco2)CC1)CC3 | –[7.67 µM] | – | – | · | – | –
CC1=CC(C)(C)N(S(=O)(=O)c2ccc(C)cc2)c2cc(C)ccc21 | ? | – | – | -95 | – | –
CN(C)c1nc(-c2ccc([N+](=O)[O-])cc2)cs1 | – | ? | – | – | – | 13µM
O=C(Cc1ccc(-n2cccc2)cc1)NCc1cccs1 | – | – | – | -106.0 | – | –
S=C(c1ccc(-c2ccc(Cl)c(Cl)c2)o1)N1CCOCC1 | – | – | – | – | – | 10µM
COc1cn(CC(=O)Nc2ccc(F)cc2)c(CN2CCCCC2)cc1=O | · | – | – | · | · | –
CCN(CC)c1ccc(/C=N/NC(=O)Cc2cccs2)c(O)c1 | – | 12.6µM[quencher] | – | – | – | ?
CC(=O)c1cc2c(cc1NC(=O)c1c(C)nn(-c3ccc(C)cc3)c1-n1cccc1)OCO2 | · | – | – | · | · | –
Fc1ccc(-c2nc3cnccn3c2NC2CCCC2)cc1 | – | – | –[2.34 µM] | · | – | –
CNC(=O)[C@@]1(C)C=C[C@@H](Cc2ccccc2)N1C(=O)OC | – | – | – | -96 | – | –
Cc1ccc(Cl)cc1N1CCN(Cc2cc3c(cc2O)CCC3)CC1 | 10µM | – | – | – | – | –
CCN(CC)c1ccc(C(=O)Nc2ccc3nc(N(CC)CC)cc(C)c3c2)cc1 | · | 14µM[quencher] | – | · | · | 3.5µM
O=S(=O)(Nc1cccc(F)c1)c1ccc2[nH]c3c(c2c1)CCCCC3 | · | 8.9µM[quencher] | ? | · | · | ?
Fc1ccc(CNc2nc3ccc(Cl)cc3n3nnnc23)cc1 | · | – | – | · | · | –
CCN1C(=O)/C(=C2/C(=O)N3c4c(cc(OC(C)=O)cc42)C(C)=CC3(C)C)SC1=S | – | ? | – | ? | – | ?
Cc1ccc(OCC(=O)Nc2ccc3nc(SCC(=O)N4CCCC4)sc3c2)cc1 | · | – | – | · | · | ?
CSc1cccc(NC(=O)C2CCN(S(=O)(=O)c3ccc4[nH]c(=O)ccc4c3)CC2)c1 | · | – | ? | · | · | –
